Test results: the supplement of paper PMC8728848
This excerpt belongs to a sample that is enriched for the strongest signals.

Columns and labels:
Assay in all cases: glycan array binding signal (z-score within array); higher = stronger binding
Settings in all cases: glycan notation: IUPAC condensed, linker removed
[1] = biological target: Gal(b1-4)GlcNAc(b1-3)Gal(b1-4)GlcNAc(b1-3)Gal(b1-4)GlcNAc(b1-3)Gal(b1-4)GlcNAc(b1-3)Gal(b1-4)GlcNAc(b1-2)Man(a1-3)[Gal(b1-4)GlcNAc(b1-3)Gal(b1-4)GlcNAc(b1-3)Gal(b1-4)GlcNAc(b1-3)Gal(b1-4)GlcNAc(b1-3)Gal(b1-4)GlcNAc(b1-2)Man(a1-6)]Man(b1-4)GlcNAc(b1-4)[Fuc(a1-6)]GlcNAc
How it was run: (§1)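 Glycan array data were curated from 3228 arrays in the Consortium for Functional Glycomics database and kept only where the protein sequence was available. Glycan names were converted to IUPAC-condensed notation, and columns mapping to the same glycan were averaged. The binding signal is a within-array Z-score, averaged across arrays of the same protein sequence at different concentrations or buffers and across linkers. Negative Z-scores can be read as non-binding.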

[2] = biological target: Gal(b1-4)GlcNAc(b1-3)Gal(b1-4)GlcNAc(b1-3)Gal(b1-4)GlcNAc(b1-3)Gal(b1-4)GlcNAc(b1-3)Gal(b1-4)GlcNAc(b1-2)[Gal(b1-4)GlcNAc(b1-3)Gal(b1-4)GlcNAc(b1-3)Gal(b1-4)GlcNAc(b1-3)Gal(b1-4)GlcNAc(b1-3)Gal(b1-4)GlcNAc(b1-6)]Man(a1-6)[Gal(b1-4)GlcNAc(b1-3)Gal(b1-4)GlcNAc(b1-3)Gal(b1-4)GlcNAc(b1-3)Gal(b1-4)GlcNAc(b1-3)Gal(b1-4)GlcNAc(b1-2)Man(a1-3)]Man(b1-4)GlcNAc(b1-4)[Fuc(a1-6)]GlcNAc
How it was run: as §1

[3] = biological target: Gal(b1-4)GlcNAc(b1-3)Gal(b1-4)GlcNAc(b1-3)Gal(b1-4)GlcNAc(b1-3)Gal(b1-4)GlcNAc(b1-3)Gal(b1-4)GlcNAc(b1-3)Gal(b1-4)GlcNAc(b1-2)Man(a1-3)[Gal(b1-4)GlcNAc(b1-3)Gal(b1-4)GlcNAc(b1-3)Gal(b1-4)GlcNAc(b1-3)Gal(b1-4)GlcNAc(b1-3)Gal(b1-4)GlcNAc(b1-3)Gal(b1-4)GlcNAc(b1-2)Man(a1-6)]Man(b1-4)GlcNAc(b1-4)GlcNAc
How it was run: as §1

[4] = biological target: Gal(b1-4)GlcNAc(b1-6)GalNAc
How it was run: as §1

GalNAc6S(b1-4)GlcNAc = biological target: GalNAc6S(b1-4)GlcNAc
How it was run: as §1

[5] = biological target: GlcNAc(a1-4)Gal(b1-4)GlcNAc
How it was run: as §1

[6] = biological target: GlcNAc(b1-2)[GlcNAc(b1-4)]Man(a1-3)[GlcNAc(b1-4)][GlcNAc(b1-2)[GlcNAc(b1-6)]Man(a1-6)]Man(b1-4)GlcNAc(b1-4)GlcNAc
How it was run: as §1

[7] = biological target: GlcNAc(b1-2)[GlcNAc(b1-6)]Man(a1-6)[GlcNAc(b1-4)][GlcNAc(b1-2)Man(a1-3)]Man(b1-4)GlcNAc(b1-4)GlcNAc
How it was run: as §1

GlcNAc(b1-3)Gal(b1-4)Glc = biological target: GlcNAc(b1-3)Gal(b1-4)Glc
How it was run: as §1

[8] = biological target: GlcNAc(b1-3)Gal(b1-4)GlcNAc(b1-3)Gal(b1-4)GlcNAc(b1-3)Gal(b1-4)GlcNAc(b1-2)Man(a1-3)[GlcNAc(b1-3)Gal(b1-4)GlcNAc(b1-3)Gal(b1-4)GlcNAc(b1-3)Gal(b1-4)GlcNAc(b1-2)Man(a1-6)]Man(b1-4)GlcNAc(b1-4)[Fuc(a1-6)]GlcNAc
How it was run: as §1

[9] = biological target: GlcNAc(b1-3)Gal(b1-4)GlcNAc(b1-3)Gal(b1-4)GlcNAc(b1-3)Gal(b1-4)GlcNAc(b1-3)Gal(b1-4)GlcNAc(b1-2)Man(a1-3)[GlcNAc(b1-3)Gal(b1-4)GlcNAc(b1-3)Gal(b1-4)GlcNAc(b1-3)Gal(b1-4)GlcNAc(b1-3)Gal(b1-4)GlcNAc(b1-2)Man(a1-6)]Man(b1-4)GlcNAc(b1-4)GlcNAc
How it was run: as §1

[10] = biological target: GlcNAc(b1-3)Gal(b1-4)GlcNAc(b1-3)Gal(b1-4)GlcNAc(b1-3)Gal(b1-4)GlcNAc(b1-3)Gal(b1-4)GlcNAc(b1-2)Man(a1-3)[GlcNAc(b1-3)Gal(b1-4)GlcNAc(b1-3)Gal(b1-4)GlcNAc(b1-3)Gal(b1-4)GlcNAc(b1-3)Gal(b1-4)GlcNAc(b1-2)Man(a1-6)]Man(b1-4)GlcNAc(b1-4)[Fuc(a1-6)]GlcNAc
How it was run: as §1

[11] = biological target: GlcNAc(b1-3)Gal(b1-4)GlcNAc(b1-3)Gal(b1-4)GlcNAc(b1-3)Gal(b1-4)GlcNAc(b1-3)Gal(b1-4)GlcNAc(b1-2)[GlcNAc(b1-3)Gal(b1-4)GlcNAc(b1-3)Gal(b1-4)GlcNAc(b1-3)Gal(b1-4)GlcNAc(b1-3)Gal(b1-4)GlcNAc(b1-6)]Man(a1-6)[GlcNAc(b1-3)Gal(b1-4)GlcNAc(b1-3)Gal(b1-4)GlcNAc(b1-3)Gal(b1-4)GlcNAc(b1-3)Gal(b1-4)GlcNAc(b1-2)Man(a1-3)]Man(b1-4)GlcNAc(b1-4)[Fuc(a1-6)]GlcNAc
How it was run: as §1

[12] = biological target: Man(a1-2)Man(a1-3)[Man(a1-6)]Man(a1-6)[Man(a1-2)Man(a1-3)]Man(b1-4)GlcNAc(b1-4)GlcNAc
How it was run: as §1

[13] = biological target: Neu5Ac(a2-3)Gal(b1-4)GlcNAc6S
How it was run: as §1

[14] = biological target: Neu5Ac(a2-3)[Neu5Ac(a2-6)]GalNAc
How it was run: as §1

[15] = biological target: Neu5Ac(a2-6)Gal(b1-4)GlcNAc
How it was run: as §1

[16] = biological target: Neu5Ac(a2-6)Gal(b1-4)GlcNAc(b1-2)[Neu5Ac(a2-6)Gal(b1-4)GlcNAc(b1-4)]Man(a1-3)[GlcNAc(b1-4)][Neu5Ac(a2-6)Gal(b1-4)GlcNAc(b1-4)Man(a1-6)]Man(b1-4)GlcNAc(b1-4)GlcNAc
How it was run: as §1

[17] = biological target: Neu5Ac(a2-6)Gal(b1-4)GlcNAc(b1-3)Gal(b1-4)GlcNAc
How it was run: as §1

[18] = biological target: Neu5Ac(a2-6)Gal(b1-4)GlcNAc(b1-3)Gal(b1-4)GlcNAc(b1-3)Gal(b1-4)GlcNAc
How it was run: as §1

[19] = biological target: Neu5Ac(a2-6)Gal(b1-4)GlcNAc(b1-3)Gal(b1-4)GlcNAc(b1-3)[Neu5Ac(a2-6)Gal(b1-4)GlcNAc(b1-3)Gal(b1-4)GlcNAc(b1-6)]GalNAc
How it was run: as §1

[20] = biological target: Neu5Ac(a2-8)Neu5Ac(a2-3)Gal(b1-4)Glc
How it was run: as §1

[21] = biological target: Neu5Ac(a2-8)Neu5Ac(a2-8)Neu5Ac(a2-3)Gal(b1-4)Glc
How it was run: as §1

[22] = biological target: Neu5Gc(a2-3)Gal(b1-4)[Fuc(a1-3)]GlcNAc
How it was run: as §1

Neu5Gc(a2-6)GalNAc = biological target: Neu5Gc(a2-6)GalNAc
How it was run: as §1

B1: DrGal3 (Danio rerio) (protein)
chain: MDLSDALDAPPQQNNQQAGGPVWPGQPANPVWPGQPANPTWPGQPNQPAWPGQPNQQWPGQPGQPTAPGWPGPAPQTGPYGAPGQAPQVLTVPLDFPLQNGAYNKMLITINGEVKPNAKQFTVNLRRGNDIAFHINPRFSEGGKPVIVRNSMIGNNWGREERELPSFPFVPGKPFEMKILITDTEYKVAVNKSHLLEFKHRVFELNQITGLSIYNDVTLSTVNVETLQ
glycan array binding signal (z-score) [1]: 4.37 | glycan array binding signal (z-score) [2]: 5.52 | glycan array binding signal (z-score) [3]: 5.72 | glycan array binding signal (z-score) [4]: -0.192 | glycan array binding signal (z-score) (GalNAc6S(b1-4)GlcNAc): -0.282 | glycan array binding signal (z-score) [5]: -0.256 | glycan array binding signal (z-score) [6]: -0.297 | glycan array binding signal (z-score) [7]: -0.243 | glycan array binding signal (z-score) (GlcNAc(b1-3)Gal(b1-4)Glc): -0.284 | glycan array binding signal (z-score) [8]: 6.12 | glycan array binding signal (z-score) [9]: 5.4 | glycan array binding signal (z-score) [10]: 5.55 | glycan array binding signal (z-score) [11]: 3.29 | glycan array binding signal (z-score) [12]: -0.249 | glycan array binding signal (z-score) [13]: -0.189 | glycan array binding signal (z-score) [14]: -0.275 | glycan array binding signal (z-score) [15]: -0.257 | glycan array binding signal (z-score) [16]: -0.234 | glycan array binding signal (z-score) [17]: -0.25 | glycan array binding signal (z-score) [18]: 0.971 | glycan array binding signal (z-score) [19]: -0.107 | glycan array binding signal (z-score) [20]: -0.271 | glycan array binding signal (z-score) [21]: -0.195 | glycan array binding signal (z-score) [22]: -0.086 | glycan array binding signal (z-score) (Neu5Gc(a2-6)GalNAc): -0.254
